Our source for the growth inhibition values is PubChem BioAssay (NCI).

This is part of a sample that, as a whole, favours compounds with a hit. Of some 79,000 tested, about 15% had one in any assay. Values without a mark were called inactive. Rule as the data show it: active = growth inhibition above about 70%; inactive = the rest.

The nature of the test: NCI Yeast Anticancer Drug Screen. Data for the bub3 strain (AID 167). The following applies: S. cerevisiae bub3 mutant strain, at 50.0 µM, active compounds read high. Put shortly:
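Readout: yeast growth inhibition, expressed relative to vehicle-only wells. The test organism is a mutant strain from a panel with lesions in DNA repair or checkpoint genes.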
As to `O=c1c2c(nc3n1CCC3)OC(c1ccccc1)C2` (stereo unspecified), the growth inhibition was -2.95%. In the case of `C1CCC2C(C1)CCCC2NC1=NCCO1` (stereo unspecified) it was -1.1%.

On to `O=C1/C(=C/C=C/c2ccccc2)CCC1CNc1ccc(Br)cc1` (stereo unspecified), for which the growth inhibition was -15.4%. The figure for `COC1OC(CS(=O)(=O)O)C(O)C(O)C1O` (stereo unspecified) is -31.9%. In the case of `Cc1ccc(S(=O)(=O)[N-]C2C(=O)c3ccccc3C(=O)C2[n+]2cccc(C(N)=O)c2)cc1` (stereo unspecified) it was 8.8%; in that of `O=C(Nc1ccc(Cl)c(Cl)c1)c1ccc(C(=O)Nc2ccc(Cl)c(Cl)c2)cc1`, -4.85%; in that of `NC(=S)NCc1ccccc1C(O)c1ccccc1` (stereo unspecified), 18.5%.

For the compound `FC(F)(c1nn[nH]n1)C(F)(F)C(F)(F)c1nn[nH]n1`, the growth inhibition is -1.05%.

In the case of `Clc1cccc(N2CCN(CCN3CCc4c([nH]c5ccccc45)C3c3cccnc3)CC2)c1` (stereo unspecified), the growth inhibition is -9.75%. The figure for `C(#Cc1ccccc1)SC1=C(c2ccccc2)S/C(=C(\SC#Cc2ccccc2)c2ccccc2)S1` is -21.1%; for `CCOC(=O)/C(C)=C/CC1=C(O)c2ccccc2C(=O)C1=O` it is 1.95%; for `CCN(CC)c1ncnc2c1nc(C)n2Nc1ccccc1` it is 0.5%. The figure for `CC(=O)c1ccc(NC(=O)/C(=N\NC(N)=O)C(C#N)CC(C)(C)C=O)cc1` (stereo unspecified) is 33.6%; for `O=C(COc1cccc(Cl)c1)Nc1ccc(C(=O)CCl)cc1` it is 47%. In the case of `O=c1c[n+](-c2ccccc2)[nH]o1` it was 7.7%. For the compound `CC1(C)CC(=O)C(/C(=N/NC(=S)NN)C(=O)Nc2nc3ccc([N+](=O)[O-])cc3s2)C(=O)C1`, the growth inhibition is 1%.
